# The campaign covered roughly 16,000 compounds. About 2,600 (16%) were called active. Inconclusive results (about 20%) are left out. Not all results are given here. Unmarked numbers belong to inactive results. Calls come from the whole dose curve; as a rule, active = well fitted curve in the direction sought with a large enough effect; inconclusive = small, poorly fitted or top-dose-only effect, or effect the other way; inactive = no such curve, though single readings can be large or run the other way.
# Target: Cytochrome P450 2D6 (Homo sapiens) (UniProt P10635)
# Sequence (P10635 whole entry, looked up): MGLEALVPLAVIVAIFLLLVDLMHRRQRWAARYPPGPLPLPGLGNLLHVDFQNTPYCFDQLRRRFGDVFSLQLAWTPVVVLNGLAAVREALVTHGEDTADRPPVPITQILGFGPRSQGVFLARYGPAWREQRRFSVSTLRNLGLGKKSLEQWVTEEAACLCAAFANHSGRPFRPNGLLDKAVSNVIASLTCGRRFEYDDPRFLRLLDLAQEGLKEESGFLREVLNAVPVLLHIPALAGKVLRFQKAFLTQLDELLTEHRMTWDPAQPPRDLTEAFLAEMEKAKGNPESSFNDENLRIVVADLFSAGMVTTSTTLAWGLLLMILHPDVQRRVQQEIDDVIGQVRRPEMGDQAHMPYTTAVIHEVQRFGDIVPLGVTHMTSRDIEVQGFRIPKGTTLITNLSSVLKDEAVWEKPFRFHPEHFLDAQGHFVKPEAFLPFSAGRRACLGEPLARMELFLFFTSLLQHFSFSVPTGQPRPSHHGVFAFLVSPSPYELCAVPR
# Test: Cytochrome panel assay with activity outcomes
# Settings: recombinant CYP, pro-luciferin dealkylation, luminescence, p450-cyp2d6; series mostly up to 57.1 µM; activity, negative = inhibition: at the top concentration
# % is set by controls: 0 for no effect and ±100 for the full control effect.
SMILES,"activity, negative = inhibition",AC50
O=S(=O)(/N=C(/Nc1ccccn1)c1ccccc1)c1ccc(Cl)cc1,17.3%,
CCN1C(=O)C(CC(=O)Nc2ccc(Br)cc2)N(CCCc2ccccc2)C1=S (stereo unspecified),,10000 nM (active)
CN1CCN(c2nc(-c3ccoc3)nc3ccccc23)CC1,,15800 nM (active)
CSc1nc(N)nc(-c2cccs2)c1C#N,-25.1%,
O=S1(=O)N[C@H]2CC[C@@H]3NS(=O)(=O)N[C@H]4CC[C@H](N1)N4S(=O)(=O)N23,12.7% [at 11.4 µM],
CC(C)NC(=O)N1CCC2(CC1)CCN(C(=O)c1ccco1)CC2,,inactive
CN(C)c1ncc2nc(CCc3ccccc3)c(=O)n(CCC#N)c2n1,,2510 nM (active)
O=C(O)c1ccc(C(=O)Nc2cccc3ccccc23)c(C(=O)O)c1,10.4% [at 11.4 µM],
COc1ccc(NC(=O)CSc2nnc(C3CC3)n2N)cc1,-7.25%,
O=C(Nc1ccccc1)N1CC2(CCN(C(=O)c3ccco3)CC2)C1,14%,
CC1(CCC#N)N=C(SCCC#N)N(c2ccccc2)C1=O (stereo unspecified),14.5%,
C/C(=N\N1CCN(C2c3ccccc3-c3ccccc32)CC1)c1ccncc1,,178 nM (active)
CC1(C)CC(=O)c2cnc(N)nc2C1,32.6%,
COC(=O)C/C=C\[C@@H](C)[C@@H](/C=N\OC[C@@H](O)[C@H]1O[C@H]2OC(C)(C)O[C@H]2[C@@H]1O)NS(=O)(=O)c1ccc(C)cc1,-10.1% [at 11.4 µM],
CC1(C)O[C@@H]2O[C@H]([C@H](O)CO/N=C3/[C@H]4O[C@@H]4[C@@H](O)[C@H]4[C@H]3CCn3c(=O)n(-c5ccccc5)c(=O)n34)[C@@H](O)[C@@H]2O1,7.2% [at 11.4 µM],
CC(=O)N[C@@H](Cc1c[nH]c2ccccc12)C(=O)OCc1cc(C(F)(F)F)cc(C(F)(F)F)c1,17.4%,
CN1CCC(=C2c3ccccc3Sc3ccccc32)CC1,,3980 nM (active)
Cc1cc(-c2n[nH]c(=S)o2)c(C)n1-c1ccccc1,-6.27%,
FC(F)(F)c1cc(C(F)(F)F)c2ccc(N/N=C/c3cccc(Cl)c3)nc2n1,13.3%,
C#CCCCO/N=C1/C[C@@H](O)[C@@H](O)[C@@H]2[C@@H]3C(=O)N(C4CCCCC4)C(=O)[C@H]3CC[C@@H]12,13% [at 11.4 µM],
CC(C)CC(=O)N1CCC(O)(CS(=O)(=O)Cc2ccc(Cl)cc2)CC1,-0.0163%,
Cc1cc(C)c(NC(=O)C[C@H](CC(=O)O)c2cccc3ccccc23)c(C(=O)N2CCC3(CCCC3)CC2)c1,5.85%,
COc1ccc(NC(=O)N2CC3(CCN(C(=O)c4c(C)noc4C)CC3)C2)cc1,-3.71%,
O=C(C1=C(O)C(=O)N(Cc2ccco2)C1c1ccccc1)c1cccs1 (stereo unspecified),-5.75%,
C=CCC(C(=O)OC)(C(=O)OC)c1ccc([N+](=O)[O-])cn1,-11.8%,
O=c1c(-c2cccc(F)c2)nc2cncnc2n1-c1ccccc1,-9.29%,

SMILES,"activity, negative = inhibition",AC50
CCCS(=O)(=O)N1CCCC(C(=O)N2CCN(C(=O)OCC)CC2)C1 (stereo unspecified),-12.2%,
Nc1ccc(Oc2ccc3nc(-c4ccccc4)c(-c4ccc([N+](=O)[O-])cc4)nc3c2)cc1,10.3%,
O=C(CN(Cc1ccco1)C(=O)c1ccccc1)Nc1ccc(Cl)c(Cl)c1,,25100 nM (active)
CCCNC(=S)Nc1ccc(Br)cc1,-5.15%,
COc1ccccc1CN1CCCC2(CCN(C(=O)c3ccco3)CC2)C1,,2510 nM (active)
NS(=O)(=O)Cc1noc2ccccc12,-3.15%,
O=C(O)[C@@H](O)[C@@H](O)[C@H](O)[C@H](O)CO,0.284% [at 11.4 µM],
CCOC(=O)c1sc(N(Cc2ccccc2)C(=O)CN2C(=O)CN(C)C2=O)nc1C,-26%,
Cc1ccc(C(=O)c2cn(-c3ccc(F)c(Cl)c3)nn2)cc1,6.95%,
CCC(=O)O[C@H](CC(=O)O)C[N+](C)(C)C,8.38%,
C/C(=N\[N+](C)(C)C)c1ccc(C)c(C)c1,-19.6% [at 11.4 µM],
Cc1cc(C)cc(-n2nnnc2-c2cn(C)nc2C(F)(F)F)c1,-20.2%,
COc1ccccc1CN1CCC2(CC1)CCN(C(=O)c1ccco1)CC2,,12600 nM (active)
O=C(Nc1ccc(-n2nncc2-c2ccco2)cc1)c1ccc(F)cc1,,1120 nM (active)
Clc1ccc(-c2nnc(-c3ccco3)o2)cc1,-8.43%,
CCCCN(C(=O)Nc1ccc(OCC)cc1)C1CCN(C(C)=O)CC1,17.3%,
C[C@](N)(C(=O)O)c1ccc(-c2nn[nH]n2)cc1,-0.522%,
NS(=O)(=O)c1ccc(NCc2nc3ccccc3[nH]2)cc1,-10.2% [at 11.4 µM],
O=C(Nc1ccc2oc(-c3ccccc3F)nc2c1)c1ccc2c(c1)OCCO2,-24.9%,
O=S(=O)(NCCCCCCc1ccccc1)c1cccc2c(Cl)cccc12,9.69%,
CC(=O)OC[C@@H]1O[C@@H](O/N=C2/C[C@@H](O)[C@@H](O)[C@@H]3[C@@H]4C(=O)N([C@@H](C)c5ccccc5)C(=O)[C@H]4CC[C@@H]23)[C@H](OC(C)=O)[C@H](OC(C)=O)[C@@H]1OC(C)=O,-0.595% [at 11.4 µM],
COc1ccc(/C=C(/C(=O)Nc2ccccc2C(=O)NC(C)C)c2ccccc2)cc1,-25.8%,
CCN(c1ccccc1)c1cc(NC)[n+](C)c(C)n1,,3980 nM (active)
Nc1ccc(S(=O)(=O)Nc2ncccn2)cc1,-3.37% [at 25.6 µM],
FC(F)(F)c1ccccc1-c1nccc(N2CCNCC2)n1,,inactive
O=C(Cc1ccccc1)Nc1ccccc1N1CCOCC1,-25.1%,

SMILES,"activity, negative = inhibition",AC50
CC1CCCC(C)N1CC(O)COCC1COc2ccccc2O1 (stereo unspecified),,1780 nM (active)
COCCn1c(=O)c(CCc2ccccc2)nc2cnc(OC)nc21,-5.74%,
CO[C@H]1COC(=O)[C@H]2CCCN2C(=O)C/C=C\[C@@H](C)[C@H](OC)COC(=O)C/C=C\[C@@H]1C,-7.59% [at 11.4 µM],
COc1ccc(OCc2nnc(SCC(=O)N3c4ccccc4Sc4ccc(Cl)cc43)o2)cc1,14.4%,
CCOc1ccccc1NC(=O)CN1CCC(NC(=O)c2ccccc2)CC1,,15800 nM (active)
CS(=O)(=O)Nc1cccc(-c2ccc3ncnc(NCCN4CCOCC4)c3c2)c1,-8.45%,
O=C(O)CSc1nc2ccccc2[nH]1,9.25% [at 11.4 µM],
O=C(CN1CCN(Cc2ccccc2)CC1)N1CCCc2c1c(=O)oc1ccc(O)cc21,,12600 nM (active)
CSc1nc2nc3c(c(=O)n2[nH]1)CN(Cc1ccccc1)CC3,-6.12%,
NCCc1nc(-c2nc(C(=O)O)cs2)cs1,16.3% [at 11.4 µM],
Cc1nn(CC(=O)NCc2ccccc2)c(C)c1[N+](=O)[O-],-17.4%,
CN(C)CCNc1ccccn1,-15.2% [at 11.4 µM],
CC(=O)c1cnc2c(C(=O)O)cnn2c1C,3.23%,
C[C@@H]1CCCN(C[C@@H](O)CN2CCCc3ccccc32)C1,,1580 nM (active)
Cc1ccc(NC(=O)N/C=C/c2ccco2)cc1C,-29.6%,
COc1ccc(NC(=O)C2CC(=O)NC3=C2C(=O)CC(C)(C)C3)cc1 (stereo unspecified),8.12%,
COCCn1c(=O)c(-c2cn(C)c3ccccc23)nc2cncnc21,-5.12%,
O=C(OCCCN1CCCCC1)c1ccc(O)cc1,,5620 nM (active)
COc1cc(N)c(Cl)cc1C(=O)OCCCN1CCCCC1,,126 nM (active)
N/C(=N\c1nc2ccccc2o1)NC(=O)c1ccccc1F,-0.637%,
O=C(c1ccco1)N1CCC2(CCN(Cc3ccccc3)CC2)CC1,,3980 nM (active)
Cc1ccc(NC(=O)CC2CS(=O)(=O)CC2CC(=O)Nc2ccc(C)c(C)c2)cc1C (stereo unspecified),1.23%,
O=C1COc2ccc(OCc3ccc(F)cc3)cc21,-20.1%,
CCOc1cc2[nH]c(=S)n(CCC(=O)N3CCc4ccccc4C3)c(=O)c2cc1OCC,41.2%,
O=C(CCN1CCN(c2ccccc2F)CC1)Nc1ccccc1F,,11200 nM (active)
O=C(NCc1ccco1)c1ccc2c(=O)n(-c3ccccc3)c(=S)[nH]c2c1,5.2%,

SMILES,"activity, negative = inhibition",AC50
CC(=O)OC[C@@H]1O[C@H](CCO/N=C(\C)CCC(=O)OC[C@@H]2O[C@H](C#Cc3ccccc3)C=C[C@@H]2Oc2ccc(C)cc2)C=C[C@@H]1OC(C)=O,15.9% [at 11.4 µM],
Cc1ccccc1/C=C\C1=NCCN1,,25100 nM (active)
CCOC(=O)N/N=C(/C)c1ccc([N+](=O)[O-])o1,8.4%,
CC(=O)Nc1ccc(NC(=O)Cn2c(-c3ccc(F)cc3)cnc2SCC(=O)Nc2c(C)cccc2C)cc1,-9.43%,
COc1ccc(CCNC(=O)Cn2c(=O)oc3ccccc32)cc1OC,-18.7%,
Cn1nc(-c2ccccc2)c(C(=O)Nc2ccc(Cl)cc2)c1Cl,18.7%,
Cc1noc(C)c1C(=O)N1CCC[C@@]2(CCN(C(=O)Nc3cccc(F)c3)C2)C1,1.31%,
COc1ccc(-c2nn(-c3ccccc3)cc2/C=N/NC(=O)c2ccc3c(c2)OCO3)cc1,-26.4%,
CNc1cc(CSC)nc(SCc2ccc(Cl)c(Cl)c2)n1,,28200 nM (active)
CCOc1cc(/C=C2/C(=O)N(c3ccccc3)N=C2C)ccc1OC(=O)c1ccco1,-25.2%,
COc1ccc(NS(=O)(=O)c2ccc(I)cc2)cc1N1CCN(C)CC1,-4.44%,
Cc1ccc(NC(=O)N/C=C/c2ccc(Cl)cc2)cc1,8.55%,
COC(=O)c1c(NC(=O)C(C)(C)C)sc2c1C(C(=O)OC)CC2 (stereo unspecified),12.1%,
Cn1c(=O)c(-c2ccccc2)nc2cnc(OCc3ccccc3)nc21,3.17%,
Cc1cc(C=O)c(C)n1-c1ccc(N2CCCCC2)c([N+](=O)[O-])c1,27.9%,
C/C(=N\NC(=O)c1ccc(Cl)cc1)c1cccc(NC(=O)C(C)C)c1,-3.26%,
Cc1cccc(NC(=S)NNC(=O)CCn2cc(C)cn2)c1,-3.85%,
CC(/C=C/c1ccco1)=N/NC(=O)c1ccccc1Cl,-12.5%,
CCOC(=O)C1CCCN(S(=O)(=O)c2ccccc2)C1 (stereo unspecified),-11.5%,
O=C1NCCN1Cc1cccc(Cl)c1,2.96%,
Nc1c(S(N)(=O)=O)cc(S(N)(=O)=O)cc1S(N)(=O)=O,18.8% [at 11.4 µM],
COc1cccc(/C=N/n2nnc3c(cnn3-c3ccccc3)c2=O)c1,11%,
COc1ccc(Nc2ncc3c(n2)CC(c2ccc(C)cc2)CC3=O)cc1 (stereo unspecified),-9.28%,
